Reference: paper PMC3795721, “Screening for Protein-DNA Interactions by Automatable DNA-Protein Interaction ELISA”

The sequences below were run against AT4G31550 (Arabidopsis thaliana, UniProt Q9SV15 228-325) (assay: DPI-ELISA; DPI-ELISA, streptavidin 384-well plate, 1-2 pmol biotinylated dsDNA per well, crude native E. coli extract, anti-His detection; buffer as in Brand et al. [46],; high values mean tight binding). Conditions: tags: C-terminal His (pET-DEST42); label: 5' biotin on forward strand; dsDNA, one strand shown.
AT4G31550, sequence (Q9SV15 228-325): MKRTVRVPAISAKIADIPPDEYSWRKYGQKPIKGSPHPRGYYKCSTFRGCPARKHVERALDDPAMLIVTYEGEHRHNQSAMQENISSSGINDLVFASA
For AAAAAATGTCTTCTTACACCCTCTAGAAAA, the binding signal was 0.68 ± 0.0707 absorbance.
In the case of AAAAAATTAGACGCTACACTTACGGTAAAA, the binding signal is reported as 0.665 ± 0.106 absorbance.
For AAAAAACTGACCGTCAGCGCCCACGCAAAA, the binding signal was 1.45 ± 0.424 absorbance.
AAAAAACGCTTTCAGTTTTGATCTTAAAAA was tested, and the binding signal was 0.495 ± 0.0778 absorbance.
In the case of AAAAAAATCCGATCGATGCATATATAAAA, the binding signal is reported as 0.725 ± 0.106 absorbance.
Work on AAAAAAGTACATGCGTAGATAATGTTAAAA yielded a binding signal of 0.59 ± 0.127 absorbance.
In the case of AAAAAAGCTGTCACTGTAGTCGGTCCAAAA, the binding signal is reported as 0.67 ± 0.0707 absorbance.
Sequence AAAAAACTGCTTGCCCCTGTCTCCATAAAA has a binding signal of 0.67 ± 0.17 absorbance.
AAAAAAAGGGTCCGGTGCATACATGTAAAA gave a binding signal of 0.57 ± 0.156 absorbance.
In the case of AAAAAACCGTATGTATATCTATATGTAAAA, the binding signal is reported as 0.42 ± 0.113 absorbance.
Sequence AAAAAATCTGTTCTCGTTTCCCCTTCAAAA has a binding signal of 0.805 ± 0.262 absorbance.
In the case of AAAAAAGACACTCTAATTCCGTAGGCAAAA, the binding signal is reported as 0.405 ± 0.0495 absorbance.
AAAAAATGCAGACCTTCAGCTGGGTAAAAA was tested, and the binding signal was 0.58 ± 0.0141 absorbance.
With AAAAAAACTCTCCGGGTACAATTGCAAAAA the binding signal was 0.605 ± 0.205 absorbance.
For AAAAAAATGTTCAAGCTCGATCTACAAAAA, the binding signal was 0.63 ± 0.127 absorbance.
For AAAAAACACTCACACCTATACGGCTCAAAA, the binding signal was 0.665 ± 0.233 absorbance.
AAAAAAAGTTACCAGTACGCGTCGGGAAAA was tested, and the binding signal was 0.64 ± 0.141 absorbance.
AAAAAATCCACGACTCAGCAGCTCTTAAAA showed a binding signal of 0.68 ± 0.0707 absorbance.
AAAAAAGTCCCGCGCTAAGCTTTAAAAAAA was tested, and the binding signal was 0.615 ± 0.106 absorbance.
AAAAAATGCCGAGACCCCATGCCGGCAAAA was tested, and the binding signal was 0.51 ± 0.099 absorbance.
AAAAAATGATGTTGGCGCATTTAAACAAAA gave a binding signal of 0.53 ± 0.127 absorbance.
AAAAAATTCTTTTTTCTTCAAGGTCTAAAA was tested, and the binding signal was 0.565 ± 0.0212 absorbance.
Work on AAAAAACTCCCTCTCCTCTGTCTTCCAAAA yielded a binding signal of 0.635 ± 0.106 absorbance.
Work on AAAAAATGCAACGCTCCTTTCCCGCTAAAA yielded a binding signal of 0.535 ± 0.106 absorbance.
Sequence AAAAAAGGGCCCACTATCGACGTCAAAA has a binding signal of 0.605 ± 0.134 absorbance.
AAAAAACCGCTTACATTGCGTTGTCGAAAA gave a binding signal of 0.605 ± 0.0495 absorbance.
AAAAAATCCATGTTTAAGCTGGTCTCAAAA showed a binding signal of 0.695 ± 0.148 absorbance.
In the case of AAAAAATCCCCCCGTTTCACTCTTGCAAAA, the binding signal is reported as 0.66 ± 0.141 absorbance.
AAAAAAGCCGTGGGTGATGGTCACAGAAAA gave a binding signal of 0.56 ± 0.113 absorbance.
With AAAAAAAGGTCATTGCTGCTGGTGTTAAAA the binding signal was 0.735 ± 0.106 absorbance.
Work on AAAAAATATTCGCCGGTAGCCACGCTAAAA yielded a binding signal of 0.565 ± 0.12 absorbance.
Sequence AAAAAATCATCTCTATGTTATTGTTGAAAA has a binding signal of 0.58 ± 0.113 absorbance.
AAAAAACATCGCTGTCGTTGACGTTGAAAA showed a binding signal of 3.48 ± 0.474 absorbance.
Work on AAAAAATTTCTATTTCATCTTTGCCCAAAA yielded a binding signal of 0.72 ± 0.156 absorbance.
With AAAAAAGTGTGTGGCTCAGGATTCCCAAAA the binding signal was 0.55 ± 0.0849 absorbance.
In the case of AAAAAATTGCCGTCATAATTGTGGTAAAAA, the binding signal is reported as 0.59 ± 0.0849 absorbance.
Sequence AAAAAATTCGGGACTAGTAGTGGTGAAAAA has a binding signal of 0.605 ± 0.0778 absorbance.
In the case of AAAAAATGCTATCCGTGTCTATGCCAAAAA, the binding signal is reported as 0.54 ± 0.0707 absorbance.
